We go through 102 compounds from PubChem BioAssay AID1240 (Sanford-Burnham Center for Chemical Genomics, 2008).

Among all 50,000 compounds or so, about 800 (1.6%) showed an effect of 50% or more. This is one part of a sample in which strong results are shown more often than they occur.

This test deals with Bcl-2-like protein 10 (Homo sapiens) (UniProt Q9HD36). In words: Phenotype converters, Bcl-B/TR3 peptide binding displacement, primary biochemical FP (AID 1240).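 Further: 0% = Bcl-B with tracer peptide and DMSO and 100% = tracer peptide lacking Bcl-B.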 The settings on record: GST-Bcl-B / FITC-TR3 peptide fluorescence polarization; stronger effect = higher value; compound at 3.75 mg/L. (In general: Fluorescence polarisation rises when a labelled molecule tumbles more slowly, as on binding a larger partner.)
Bcl-2-like protein 10 (Homo sapiens), sequence (Q9HD36 whole entry, looked up): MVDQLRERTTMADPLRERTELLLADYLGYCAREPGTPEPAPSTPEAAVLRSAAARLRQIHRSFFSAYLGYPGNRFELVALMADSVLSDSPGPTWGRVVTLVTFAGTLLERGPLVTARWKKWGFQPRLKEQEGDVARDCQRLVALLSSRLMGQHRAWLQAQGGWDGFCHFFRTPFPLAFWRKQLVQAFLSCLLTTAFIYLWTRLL
For `CCOc1ccc(C2C(C(=O)/C=C/c3ccccc3)=C(O)C(=O)N2CCCCCC(=O)O)cc1` (configuration not stated), the displacement is -1%.
The same measure for `Cc1ccc(C(=O)/C=C/Nc2ccc(Cl)c(Cl)c2)cc1`: 126%; for `CCOc1cc(-c2ccc(OC)cc2)[o+]c2c1ccc1ccccc12`: 6.2%.
The same measure for `CCOC(=O)c1ccc(-n2c(C)cc(C=C3C(=O)c4ccccc4C3=O)c2C)cc1`: 11.9%.
The result for `N/C(=N\c1nc2ccccc2o1)NC(=O)c1ccc(F)cc1` reads 1.4%.
With `O=C1/C(=C/c2ccc(Cl)cc2Cl)SC(=S)N1C1CCS(=O)(=O)C1` (configuration not stated), the displacement was 7.1%.
On to `O=C1C=CC(=O)N1c1ccc(Cl)cc1[N+](=O)[O-]`, for which the displacement turned out to be -9%.
The same measure for `CCOc1ccc(/C=C2\C(=O)C(C(=O)OC)=C(C)N2c2ccc(F)cc2)cc1`: -6.6%.
With `O=C(Cc1ccccc1)Nc1ccc(Cl)c(-c2nc3cc(Cl)ccc3o2)c1`, the displacement worked out at -37.9%.
Take `COc1cc(C(=O)Nc2ccc(Br)cc2C(=O)c2cc(OC)c(OC)c(OC)c2)cc(OC)c1OC`: the displacement was 22.3%.
The result for `CC1(C)CC(=O)C2=C(C1)c1c(ccc3ccccc13)NC2c1cccs1` (configuration not stated) reads 7.2%; that for `Cc1cc(Nc2ccccc2)n2c(nc3ccccc32)c1C#N`, -2.8%.
The same measure for `Cc1cc(/C=C2\SC(=S)NC2=O)c(C)n1-c1cccc([N+](=O)[O-])c1`: 7.1%.
The result for `NC(CC(=O)OC1CCCCC1)C(=O)OC1CCCCC1` (configuration not stated) reads 74.3%; that for `CCOc1cc(/C=C2\SC(=S)N(Cc3ccco3)C2=O)ccc1O`, -18.8%; that for `NC1=NC(=O)/C(=C/c2ccc(Cl)cc2)S1`, 57.4%.
With `CC(C)CN1C(=O)/C(=C/c2cccc3ccccc23)SC1=S`, the displacement is 8.3%.
`COc1ccc(Br)cc1/C=C\C(=O)Nc1ccc([N+](=O)[O-])cc1OC`: the displacement is 4.8%.
`Nc1nnc(CCC(=O)c2ccccc2)s1`: the displacement was 3.5%.
The same measure for `COC(=O)c1c(C)oc2ccc(OCc3c(F)cccc3Cl)cc12`: 91%.
Consider `O=C1NC(=S)N/C1=C/c1ccc(Oc2ccc(C(F)(F)F)cc2[N+](=O)[O-])c(Cl)c1`, for which the displacement amounted to 88.3%.
Take `CCOC(=O)c1c(-c2ccc(OC)cc2)csc1NC(=O)c1cccc([N+](=O)[O-])c1`: the displacement was 12.6%.
The same measure for `CCOC(=O)c1c(-c2ccccc2)csc1NC(=O)c1ccc(C)cc1`: -5.7%; for `O=S(=O)(Nc1nc2ccccc2nc1Nc1ccccc1)c1ccccc1`: 16.9%.
For `COc1ccc(C2=C/C(=C/c3cccs3)C(=O)O2)cc1`, the displacement is 7.8%.
Regarding `O=c1sc2ccccc2c(N2CCN(c3ccccc3)CC2)c1[N+](=O)[O-]`, the displacement was -11.1%.
The same measure for `C[N+]1=C(CC(=O)Nc2ccccc2Cl)c2ccccc2CC1(C)C`: 1.4%; for `CCCCOc1ccc(/C=C2\SC(=S)N(C(C)C(=O)O)C2=O)cc1OC` (configuration not stated): 3.8%; for `C/C(=N\NC(=O)c1ccncc1)c1ccco1`: -4.8%.
The result for `O=C(/C=C/c1ccc(F)cc1)c1nc2ccccc2s1` reads -6%; that for `Cc1c(Cl)cccc1NC(=O)C1c2ccccc2Oc2ccccc21`, 11.9%.
The result for `COc1cc(/C=C2\C=C(c3ccc(Br)cc3)OC2=O)c([N+](=O)[O-])cc1OC` reads 55%.
In the case of `CCOc1ccc(-c2cc(C(=O)Nc3nnc(C)s3)c3ccccc3n2)cc1`, the displacement was 6.3%.
As for `CC(C)(C)C(=O)Nc1cccc(C(=O)NCc2ccc(CNC(=O)c3cccc(NC(=O)C(C)(C)C)c3)cc2)c1`, the displacement was 9.9%.
The same measure for `Cc1ccccc1/[N+]([O-])=C/c1cccs1`: 0.1%; for `COc1cccc(CN2CCN(Cc3cccnc3)CC2)c1`: -13.5%.
The same measure for `Cc1ccc(C(=O)Nc2ccc(NC(=O)c3ccco3)cc2)cc1C`: -0.4%.
The result for `COc1ccc(/C=C2/N=C(c3ccc(Br)cc3)OC2=O)cc1` reads 99.4%; that for `CCOc1cc(/C=C2\SC(=S)N(CC(=O)OC)C2=O)ccc1O`, 122%.
As to `COc1cc(/C=C2\C(=O)NC(=O)N(c3ccc(Cl)cc3)C2=O)cc(Cl)c1OC`, the displacement is -2.2%.
The result for `O=C1OC(c2ccc(F)cc2)=N/C1=C\c1ccc(Cl)cc1` reads 4.3%; that for `CCN(Cc1ccccc1)S(=O)(=O)c1ccc(NC(C)=O)cc1`, 19.2%.
Consider `COc1ccc(C2=NN(c3ccccc3)C(c3ccccc3F)C2)cc1` (configuration not stated), for which the displacement was 53.9%.
The result for `Cc1cccc(OCC(=O)Nc2ccc(C)c(C)c2)c1` reads -13.9%; that for `COc1ccccc1NC(=O)c1cc(-c2cccs2)nc2ccccc12`, -3.7%.
The same measure for `CC(=O)SCCC(=O)N1CCn2c3c(c4cc(C)ccc42)CCCC31` (configuration not stated): 14.3%; for `O=C(N(c1cccc2ccccc12)C1C=CS(=O)(=O)C1)C(F)(F)F` (configuration not stated): 66%.
As to `O=C(CSc1nc2sc3c(c2c(=O)[nH]1)CCCC3)NCc1ccccc1`, the displacement came to -18.5%.
As to `O=C(NCCNc1ccc(Cl)cc1[N+](=O)[O-])c1ccccc1F`, the displacement came out at -0.6%.
The same measure for `CCOC(=O)C1=C(O)/C(=C/c2ccc(Br)cc2)SC1=Nc1ccc([N+](=O)[O-])cc1`: 15%.
The result for `C=C(C)CSc1nnc2n(-c3ccc(OC)cc3)c(=O)c3c4c(sc3n12)CCCC4` reads 3%.
Take `CC(=O)Nc1ccc(/C=C(/C#N)C(=O)N/N=C/c2ccc(NC(C)=O)cc2)cc1`: the displacement amounted to 110%.
The same measure for `COc1ccc(N=Cc2c(O)n(-c3cc(OC)ccc3OC)c(=O)[nH]c2=O)cc1`: 103%.
As for `CCCOc1ccc(Cl)cc1/C=C(/C#N)c1nc2ccc(C)cc2[nH]1`, the displacement is 15.5%.
The result for `N#C/C(=C\c1cn(CC(=O)Nc2ccccc2)c2ccccc12)C(=O)Nc1ccccc1` reads -36.7%; that for `Cc1ccc(C=C2C(=O)c3ccccc3C2=O)o1`, 10.9%.
The same measure for `CCc1ccc(/C=C(/C#N)c2nc3ccc(C)cc3[nH]2)cc1`: 3.2%.
For the compound `CCOC(=O)c1c(NC(=S)NC(=O)/C=C/c2ccco2)sc(C)c1C`, the displacement amounted to 23.9%.
The same measure for `NC(=O)c1cccc(N=Cc2c(O)ccc3ccccc23)c1`: -0.3%; for `COc1ccc(C2NCCc3c2[nH]c2ccccc32)cc1OC` (configuration not stated): 8.4%; for `Cc1ccc(-c2cc(NC(=O)c3ccc(Cl)cc3Cl)n[nH]2)cc1`: 9.9%.
The result for `CC(=O)Nc1nonc1-c1nc2ccccc2n1Cc1ccc(C(C)(C)C)cc1` reads 52.2%; that for `Cc1ccc2c(c1)c(-c1ccccc1)c(-c1ccccc1)n2CC(O)CN1C(=O)CSC1=O` (configuration not stated), 11.4%; that for `COc1ccc(C(CC(=O)c2ccc(C)cc2)Nc2ccc(I)cc2)cc1OC` (configuration not stated), -7%.
The result for `COc1ccccc1N1C(=O)NC(=O)/C(=C\c2cc3ccccc3n2C)C1=O` reads 165%; that for `O=C(/C=C/c1ccc(-c2cc(Cl)ccc2Cl)o1)c1ccco1`, 126%; that for `CCCC(=O)Nc1ccc(-c2nc3cc(C)c(C)cc3o2)cc1`, 14.7%.
Regarding `CC1=C(C#N)c2nc(N)c(C#N)c(C)c2/C1=C\c1ccc(C)o1`, the displacement worked out at -4.4%.
As for `O=C(CCCN1C(=O)c2ccccc2C1=O)Nc1cccnc1`, the displacement stood at 20.6%.
The same measure for `COc1ccccc1OCCNC(=O)c1ccc(Br)cc1`: -19.3%; for `Cc1[nH]c2ccccc2c1/C=N/NC(=O)c1cccc([N+](=O)[O-])c1`: 0.7%; for `COc1cc(C=C2C(=O)NC(=O)NC2=O)ccc1OCc1c(C)no[n+]1[O-]`: -3.9%.
The same measure for `COc1ccc(-c2cc(C(=O)Nc3ccccc3F)c3ccccc3n2)c(OC)c1`: 82.3%; for `CC(=O)NC1=NC(=O)/C(=C\c2ccccc2Cl)S1`: 14%.
The same measure for `COc1ccc(N(CC(=O)N2CCN(c3ccccc3OC)CC2)S(=O)(=O)c2ccccc2)c(OC)c1`: 8.6%; for `COC(=O)c1cc(C(=O)Nc2ncccc2C)cc([N+](=O)[O-])c1`: 55.2%.
`Cn1c(/C=C/c2c[nH]c3ccccc23)nc2ccccc2c1=O`: the displacement stood at 108%.
The same measure for `CCOC(=O)C(C)Oc1cc2oc(=O)cc(-c3ccccc3)c2cc1CC` (configuration not stated): 11%; for `O=C1/C(=C/c2ccco2)SC(=S)N1c1cccc(C(F)(F)F)c1`: 15.4%; for `COc1cc(C(=S)N2CCOCC2)cc(OC)c1OC(=O)c1cccc([N+](=O)[O-])c1`: 70.4%.
The same measure for `CCOC(=O)/C(C#N)=C\c1c(C)c(C)c(/C=C(/C#N)C(=O)OCC)c(C)c1C`: 7.7%; for `Cc1cc(C=C2C(=O)NC(=S)NC2=O)c(C)n1-c1ccc(N2CCOCC2)cc1`: 22.3%; for `CCOC(=O)C(=CNCCC(=O)O)C(=O)OCC`: 14.6%.
The result for `O=C1NC(=O)N(c2ccc(Cl)cc2)C(=O)/C1=C/c1ccsc1` reads -24.1%; that for `Cc1ccc(-c2nc3cc(NC(=O)COc4ccccc4C)ccc3o2)cc1`, -6.6%.
As to `Cc1ccc(N2C(=O)/C(=C/c3ccc(Oc4ccc([N+](=O)[O-])cn4)cc3)C(=O)NC2=S)c(C)c1`, the displacement came out at 7.3%.
The result for `CC(=O)C(C(C)=O)c1cc(NS(=O)(=O)c2ccc(C)cc2)c2ccccc2c1O` reads 3.6%; that for `O=C(CCCN1C(=O)/C(=C\c2ccc(F)cc2)SC1=S)Nc1ccccc1O`, -12.5%.
The result for `CC(=O)NC1=NC(=O)/C(=C/c2cc(Cl)ccc2OCc2c(F)cccc2Cl)S1` reads 112%; that for `COc1cc(/C=C2/C(=O)NC(=S)N(c3ccccc3)C2=O)ccc1OCc1ccc([N+](=O)[O-])cc1`, 4%.
The result for `CC1(C)CC(NCC(=O)OC2CCCCC2)CC(C)(C)N1` reads 12.1%; that for `COc1ccc(CC(=O)Nc2cccc(NC(=O)c3cccc(Cl)c3)c2)cc1OC`, -0.7%; that for `COc1ccc(-c2nc3cc(N)ccc3o2)cc1OC`, 2.7%.
`O=c1c2ccccc2nc(/C=C\c2ccccc2O)n1-c1cccc2ccccc12`: the displacement was -6.6%.
The result for `Cc1c(O)nc(Nc2nc(C)c3ccccc3n2)[nH]c1=O` reads 9%; that for `COc1cc(C(=O)NCc2cccc3ccccc23)cc(OC)c1OC`, 9.9%.
The result for `CCOC(=O)c1ccc(Nc2nc3nonc3nc2NC(C)C)cc1` reads -7.1%.
The result for `O=C(Nc1cccc2nsnc12)c1ccco1` reads 4%; that for `CC(=O)Nc1ccc(S(=O)(=O)Nc2cccc(C)c2C)cc1`, 12.9%.
`CCOc1ccc(C(=O)N(C(=O)c2ccc(OCC)cc2)c2ncccc2C)cc1`: the displacement stood at -0.9%.
The same measure for `Cc1cc(NC(=O)c2ccc(-c3ccc(Br)cc3)o2)ccc1NC(=O)c1ccco1`: -2.6%; for `O=C1NC(=O)N(c2ccc(Cl)cc2)C(=O)/C1=C\c1ccc(-c2ccc(C(=O)O)c(Cl)c2)o1`: -7.8%.
